Reference: the supplement of paper PMC11732987, “Enantioselective OTUD7B fragment discovery through chemoproteomics screening and high-throughput optimisation” (Communications Chemistry, 2025)
Unmarked numbers belong to inactive results.

How the values were obtained:
Assay in all cases: log2 ratio of Biotin-Ahx-Ub-VS probe labelling (fragment/DMSO); higher = less target engagement (more negative = stronger competition), active = hit call of the paper (q ≤ 0.05, log2 ratio ≤ -1)
Conditions in all cases: compound concentration: 200 uM; treatment time: 3 h
ALG13 = target: T1, ALG13 (UniProt Q9NP73)
T1 sequence (whole entry): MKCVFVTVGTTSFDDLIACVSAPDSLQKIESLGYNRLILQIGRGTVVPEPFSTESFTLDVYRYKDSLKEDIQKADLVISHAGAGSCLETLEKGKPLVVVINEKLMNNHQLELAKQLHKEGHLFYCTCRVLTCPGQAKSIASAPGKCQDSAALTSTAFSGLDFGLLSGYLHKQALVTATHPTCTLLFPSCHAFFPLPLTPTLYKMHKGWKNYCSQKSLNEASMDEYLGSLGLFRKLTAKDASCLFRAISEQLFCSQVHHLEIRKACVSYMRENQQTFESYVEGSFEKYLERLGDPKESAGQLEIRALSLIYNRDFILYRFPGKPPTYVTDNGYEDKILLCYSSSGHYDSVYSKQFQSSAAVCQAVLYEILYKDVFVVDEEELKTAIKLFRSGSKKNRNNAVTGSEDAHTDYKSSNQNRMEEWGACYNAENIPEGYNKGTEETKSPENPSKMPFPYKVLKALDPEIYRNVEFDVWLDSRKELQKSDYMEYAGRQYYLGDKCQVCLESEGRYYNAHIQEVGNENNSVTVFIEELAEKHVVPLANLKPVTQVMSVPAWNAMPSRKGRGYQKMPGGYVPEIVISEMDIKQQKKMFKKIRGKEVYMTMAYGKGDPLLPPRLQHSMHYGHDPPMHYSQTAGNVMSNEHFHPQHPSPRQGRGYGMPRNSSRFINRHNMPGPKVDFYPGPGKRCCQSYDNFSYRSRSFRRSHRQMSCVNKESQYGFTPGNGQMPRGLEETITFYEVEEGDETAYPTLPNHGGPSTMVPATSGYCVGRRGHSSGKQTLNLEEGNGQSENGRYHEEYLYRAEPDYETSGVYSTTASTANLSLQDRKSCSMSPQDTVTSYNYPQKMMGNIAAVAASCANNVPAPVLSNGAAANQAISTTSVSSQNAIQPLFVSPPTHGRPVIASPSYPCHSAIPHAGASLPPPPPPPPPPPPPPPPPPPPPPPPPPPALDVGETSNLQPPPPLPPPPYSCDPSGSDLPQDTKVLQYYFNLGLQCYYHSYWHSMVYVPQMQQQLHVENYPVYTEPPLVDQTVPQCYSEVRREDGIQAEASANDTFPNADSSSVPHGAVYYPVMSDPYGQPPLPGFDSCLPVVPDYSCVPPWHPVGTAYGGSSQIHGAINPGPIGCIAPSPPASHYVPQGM
In short: (§1)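 Triplicate samples of HEK293T lysate, 495 µg each, received fragment at 200 µM or vehicle for 3 h, followed by Biotin-Ahx-Ub-VS (0.5 µM final) for 1 h. After NeutrAvidin enrichment of labelled DUBs and LysC/trypsin digestion, peptides were run by diaPASEF LC-MS/MS. The values are average log2 fragment/vehicle ratios from global-median-normalised Spectronaut label-free quantities, tested by unpaired t-test on proteins having ≥2 unique peptides.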

ATXN3 = ATXN3 (UniProt P54252)
In short: as §1

BAP1 = target: T2, BAP1 (UniProt Q92560)
T2 sequence (whole entry): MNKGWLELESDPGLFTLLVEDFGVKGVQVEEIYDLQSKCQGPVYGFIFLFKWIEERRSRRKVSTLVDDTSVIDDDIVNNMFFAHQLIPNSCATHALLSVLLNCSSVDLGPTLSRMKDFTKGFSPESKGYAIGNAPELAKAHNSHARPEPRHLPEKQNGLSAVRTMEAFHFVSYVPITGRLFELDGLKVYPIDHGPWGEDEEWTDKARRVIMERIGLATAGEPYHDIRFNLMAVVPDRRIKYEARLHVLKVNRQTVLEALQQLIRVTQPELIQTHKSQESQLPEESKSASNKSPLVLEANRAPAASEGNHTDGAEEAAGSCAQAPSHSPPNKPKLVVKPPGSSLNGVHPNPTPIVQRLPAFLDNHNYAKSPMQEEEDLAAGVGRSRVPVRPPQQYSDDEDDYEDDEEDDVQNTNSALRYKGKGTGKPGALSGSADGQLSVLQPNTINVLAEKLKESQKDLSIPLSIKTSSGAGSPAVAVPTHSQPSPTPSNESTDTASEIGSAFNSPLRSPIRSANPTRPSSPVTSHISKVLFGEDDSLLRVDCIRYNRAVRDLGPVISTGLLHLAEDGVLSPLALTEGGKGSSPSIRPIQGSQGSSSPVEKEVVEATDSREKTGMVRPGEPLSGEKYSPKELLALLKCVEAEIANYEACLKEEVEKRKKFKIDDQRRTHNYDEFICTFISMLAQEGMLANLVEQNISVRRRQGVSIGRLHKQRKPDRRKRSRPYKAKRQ
In short: as §1

EIF3F = EIF3F (UniProt O00303)
In short: as §1

EIF3H = EIF3H (UniProt O15372)
In short: as §1

FAM105A = target: T3, FAM105A (UniProt Q9NUU6)
T3 sequence (whole entry): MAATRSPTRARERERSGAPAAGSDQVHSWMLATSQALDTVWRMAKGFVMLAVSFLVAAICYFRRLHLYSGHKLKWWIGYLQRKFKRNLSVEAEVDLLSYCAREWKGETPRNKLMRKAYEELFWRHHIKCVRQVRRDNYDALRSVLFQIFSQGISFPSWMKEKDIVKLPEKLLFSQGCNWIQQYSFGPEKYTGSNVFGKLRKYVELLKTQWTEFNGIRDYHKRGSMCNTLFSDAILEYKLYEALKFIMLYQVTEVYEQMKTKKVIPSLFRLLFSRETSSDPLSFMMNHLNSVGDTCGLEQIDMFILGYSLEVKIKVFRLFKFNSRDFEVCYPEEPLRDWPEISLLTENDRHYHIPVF
In short: as §1

OTUB1 = OTUB1 (UniProt Q96FW1)
In short: as §1

OTUD4 = target: T4, OTUD4 (UniProt Q01804)
T4 sequence (whole entry): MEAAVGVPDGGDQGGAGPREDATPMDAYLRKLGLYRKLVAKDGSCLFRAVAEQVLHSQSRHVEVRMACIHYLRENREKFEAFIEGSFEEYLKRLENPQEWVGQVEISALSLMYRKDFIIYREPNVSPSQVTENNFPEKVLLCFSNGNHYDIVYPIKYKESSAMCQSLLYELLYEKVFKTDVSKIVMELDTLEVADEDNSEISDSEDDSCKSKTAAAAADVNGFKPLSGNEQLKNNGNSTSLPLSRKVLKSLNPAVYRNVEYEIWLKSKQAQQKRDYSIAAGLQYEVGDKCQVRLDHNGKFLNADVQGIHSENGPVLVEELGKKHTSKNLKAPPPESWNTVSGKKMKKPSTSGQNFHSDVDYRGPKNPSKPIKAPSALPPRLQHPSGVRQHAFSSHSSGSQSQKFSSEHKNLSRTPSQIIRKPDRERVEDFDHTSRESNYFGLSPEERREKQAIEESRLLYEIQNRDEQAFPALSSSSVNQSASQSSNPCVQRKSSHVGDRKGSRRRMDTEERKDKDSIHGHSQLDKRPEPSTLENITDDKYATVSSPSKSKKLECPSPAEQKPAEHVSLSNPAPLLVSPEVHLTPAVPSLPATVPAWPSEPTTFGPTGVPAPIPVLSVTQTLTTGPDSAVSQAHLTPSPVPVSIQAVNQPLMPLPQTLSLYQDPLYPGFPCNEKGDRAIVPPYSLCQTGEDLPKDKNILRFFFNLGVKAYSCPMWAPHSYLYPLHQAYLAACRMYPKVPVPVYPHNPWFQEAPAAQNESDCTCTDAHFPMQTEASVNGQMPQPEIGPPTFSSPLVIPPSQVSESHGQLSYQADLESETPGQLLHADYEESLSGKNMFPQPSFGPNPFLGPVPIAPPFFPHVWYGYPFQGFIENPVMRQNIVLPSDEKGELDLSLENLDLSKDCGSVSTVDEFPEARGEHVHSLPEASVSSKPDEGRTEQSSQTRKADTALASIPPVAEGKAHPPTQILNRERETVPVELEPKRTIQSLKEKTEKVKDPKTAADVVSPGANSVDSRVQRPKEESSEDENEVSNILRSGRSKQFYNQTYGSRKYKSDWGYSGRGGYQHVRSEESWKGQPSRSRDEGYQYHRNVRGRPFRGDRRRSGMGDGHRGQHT
In short: as §1

OTUD5 = target: T5, OTUD5 (UniProt Q96G74)
T5 sequence (whole entry): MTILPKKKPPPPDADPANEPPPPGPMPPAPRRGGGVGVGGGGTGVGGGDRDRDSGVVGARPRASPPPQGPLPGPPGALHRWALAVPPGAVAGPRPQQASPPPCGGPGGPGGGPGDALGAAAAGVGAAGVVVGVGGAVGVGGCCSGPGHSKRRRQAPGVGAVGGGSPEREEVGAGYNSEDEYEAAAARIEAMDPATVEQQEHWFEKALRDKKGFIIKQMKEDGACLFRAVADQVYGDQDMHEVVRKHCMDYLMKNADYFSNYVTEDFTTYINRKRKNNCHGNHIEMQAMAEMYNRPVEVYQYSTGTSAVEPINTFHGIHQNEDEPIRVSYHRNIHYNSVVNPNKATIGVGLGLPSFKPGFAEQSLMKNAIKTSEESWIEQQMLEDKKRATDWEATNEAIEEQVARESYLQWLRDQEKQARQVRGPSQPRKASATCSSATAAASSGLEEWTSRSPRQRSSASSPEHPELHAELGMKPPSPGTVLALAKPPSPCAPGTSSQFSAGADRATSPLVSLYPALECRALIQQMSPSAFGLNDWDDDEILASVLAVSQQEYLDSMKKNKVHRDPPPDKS
In short: as §1

EIF3H, sequence (O15372 whole entry): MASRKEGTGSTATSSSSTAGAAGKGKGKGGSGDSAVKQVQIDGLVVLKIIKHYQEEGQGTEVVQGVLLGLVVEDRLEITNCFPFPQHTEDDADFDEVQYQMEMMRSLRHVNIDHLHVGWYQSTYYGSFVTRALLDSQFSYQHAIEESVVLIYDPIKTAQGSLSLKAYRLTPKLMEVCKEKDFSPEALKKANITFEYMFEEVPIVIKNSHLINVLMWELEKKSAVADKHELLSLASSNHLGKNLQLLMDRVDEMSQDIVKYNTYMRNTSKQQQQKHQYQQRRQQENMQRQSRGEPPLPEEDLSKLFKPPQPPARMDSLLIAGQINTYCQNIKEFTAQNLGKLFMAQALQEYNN
OTUB1, sequence (Q96FW1 whole entry): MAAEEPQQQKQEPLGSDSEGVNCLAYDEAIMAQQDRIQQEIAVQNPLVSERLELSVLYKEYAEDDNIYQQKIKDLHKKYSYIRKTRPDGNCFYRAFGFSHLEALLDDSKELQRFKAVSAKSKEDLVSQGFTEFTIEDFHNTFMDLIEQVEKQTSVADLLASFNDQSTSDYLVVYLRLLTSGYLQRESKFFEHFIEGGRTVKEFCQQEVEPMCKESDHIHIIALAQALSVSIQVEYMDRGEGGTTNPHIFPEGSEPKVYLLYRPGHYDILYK
ATXN3, sequence (P54252 whole entry): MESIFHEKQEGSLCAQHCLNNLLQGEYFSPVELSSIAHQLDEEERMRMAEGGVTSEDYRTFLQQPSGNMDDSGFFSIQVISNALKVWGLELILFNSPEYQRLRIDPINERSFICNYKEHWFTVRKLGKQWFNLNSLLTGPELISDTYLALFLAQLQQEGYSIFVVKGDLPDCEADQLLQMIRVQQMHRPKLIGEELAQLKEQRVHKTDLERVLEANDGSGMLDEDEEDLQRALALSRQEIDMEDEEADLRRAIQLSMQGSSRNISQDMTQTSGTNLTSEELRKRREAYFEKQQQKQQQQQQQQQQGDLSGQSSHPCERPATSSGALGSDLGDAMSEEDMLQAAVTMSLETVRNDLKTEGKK
EIF3F, sequence (O00303 whole entry): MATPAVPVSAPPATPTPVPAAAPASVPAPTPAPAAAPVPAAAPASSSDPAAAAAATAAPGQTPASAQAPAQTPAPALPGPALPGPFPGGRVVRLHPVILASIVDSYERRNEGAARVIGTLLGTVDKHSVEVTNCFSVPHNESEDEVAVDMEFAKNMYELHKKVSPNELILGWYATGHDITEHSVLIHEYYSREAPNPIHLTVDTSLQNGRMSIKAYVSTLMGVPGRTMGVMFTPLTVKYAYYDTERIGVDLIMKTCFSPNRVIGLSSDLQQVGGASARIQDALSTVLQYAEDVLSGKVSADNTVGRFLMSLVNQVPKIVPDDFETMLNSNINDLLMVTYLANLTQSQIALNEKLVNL

SMILES	log2 ratio of Biotin-Ahx-Ub-VS probe labelling (ALG13)	log2 ratio of Biotin-Ahx-Ub-VS probe labelling (ATXN3)	log2 ratio of Biotin-Ahx-Ub-VS probe labelling (BAP1)	log2 ratio of Biotin-Ahx-Ub-VS probe labelling (EIF3F)	log2 ratio of Biotin-Ahx-Ub-VS probe labelling (EIF3H)	log2 ratio of Biotin-Ahx-Ub-VS probe labelling (FAM105A)	log2 ratio of Biotin-Ahx-Ub-VS probe labelling (OTUB1)	log2 ratio of Biotin-Ahx-Ub-VS probe labelling (OTUD4)	log2 ratio of Biotin-Ahx-Ub-VS probe labelling (OTUD5)
CN1C(=O)c2ccc(NC(=O)CCl)cc2C1=O	0.35	-0.464	-3.58 (active)	-0.166	0.319	-0.33	0.0722	-0.313	-0.621
O=C(CCl)N1CCC[C@@H]1c1ccon1	0.188	-1.28 (active)	-2.4 (active)	-0.585	0.193	0.198	-0.236	-0.381	-0.427
O=C(CCl)Nc1cccc2ncccc12	-0.13	0.14	-3.71 (active)	0.254	-0.273	-0.205	0.156	-0.176	-0.516
Cc1ccc(N2CCC(NC(=O)CCl)C2=O)cc1 (stereo unspecified)	-0.511	-0.0941	-2.46 (active)	0.043	-0.278	0.0934	0.0513	0.0319	0.0904
O=C(CCl)Nc1cc2c(cc1Cl)OCCCO2	0.0687	-0.0939	-3.43 (active)	-0.197	-0.577	0.278	-0.0827	0.136	-0.0905
O=C(CCl)N1CCN(c2nc3ccccc3o2)CC1	0.254	-1.05 (active)	-1.05 (active)	-0.704	-0.664	0.0333	0.0507	-0.141	-0.83
Cl.O=C(CCl)NCc1ccnc(Oc2ccccc2F)c1	0.177	-0.51	-3.99 (active)	-0.072	-0.589	-0.0684	-0.232	-0.244	-0.524
O=C(CCl)N1CCc2[nH]c3ccccc3c2C1	-0.37	-0.343	-0.875	-0.00281	0.231	0.0311	-0.167	-0.657	-1.55 (active)
O=C(CCl)NC1CCS(=O)(=O)c2ccccc21 (stereo unspecified)	-0.299	-0.496	-2.77 (active)	-0.00472	-0.0327	-0.0548	0.0659	-1.76 (active)	-0.271
Cc1ccccc1OCC(=O)N1CCN(C(=O)CCl)CC1	-0.255	-0.894	-0.74	-0.317	0.19	0.252	-0.249	0.0744	-0.161
Cl.O=C(CCl)NC1(c2ncccn2)CCC1	0.0863	0.0333	-0.171	-0.137	0.137	-0.242	-0.293	-0.17	0.0342
Cc1ccc(CN(C)C(=O)CCl)o1	0.042	-0.103	-0.4	-0.0182	-0.047	0.277	0.103	0.05	-0.308
CNC(=O)C1CCN(C(=O)CCl)CC1	0.0075	-0.0902	-0.309	-0.0903	0.232	0.31	-0.105	0.0041	-0.381
Cc1c(C#N)c(NC(=O)CCl)n(Cc2ccco2)c1C	0.126	-0.609	-3.61 (active)	-0.174	-0.447	-0.107	0.0458	-0.292	-0.61
